Our source for the Z-AUC values is PubChem BioAssay (NCATS).

Structures are written as SMILES.

The assay in a line: qHTS drug screen for cell cycle checkpoint inhibitors in PARPi-resistant BRCA-mutant ovarian cancer cell lines. (AID 1963452). The following applies: PEO1/OlaR viability, CellTiter-Glo luminescence, 96 h; measured here: PEO4 Z-AUC; stronger effect = lower value. The method, boiled down:
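PEO1, PEO4 and PEO1/OlaR ovarian cancer cells, 600 per well, exposed 96 h at 37C to a dilution series. Viability read by CellTiter-Glo luminescence, normalized to DMSO and empty wells; activity summarized as Z-AUC.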
As to `COc1ccc(C(=O)C2CCN(CC(=O)N(Cc3nc4c(c(=O)[nH]3)COCC4)CC3CC3)CC2)cc1`, the Z-AUC was -0.695.
The value for `COc1cc2ncnc(Nc3cccc(Cl)c3F)c2cc1OC(=O)N1CCN(C)C[C@H]1C` was -1.14.
`Cc1cnc(Nc2ccc(F)cc2Cl)nc1-c1c[nH]c(C(=O)NC(CO)c2cccc(Cl)c2)c1` (centres undefined): the Z-AUC is -0.952.
With `CS(=O)(=O)c1ccc(-c2nnc(/C=C/c3nnc(-c4ccc(C#N)cc4)o3)n2-c2ccccc2Cl)nc1`, the Z-AUC is -0.0878.
Then `C[C@H]1[C@H](O)O[C@@H]2O[C@@]3(C)CC[C@H]4[C@H](C)CC[C@@H]1[C@@]24OO3`, with 1.02; and `CCNCc1nc2c(N)nc3ccccc3c2n1CC(C)(C)O`, with 0.404.
In the case of `CC(O)c1cc(C(=O)N[C@@H](C)Cn2ccc(-c3ccc(C#N)c(Cl)c3)n2)n[nH]1` (some centres undefined), the Z-AUC was -0.279.
`Cc1c(C(=O)N2CCOc3ccc(-c4ccc(N)nc4)cc3C2)ccc(S(C)(=O)=O)c1F`: the Z-AUC stood at 0.378.
`COc1ccc(N(C)c2nc(C)nc3ccccc23)cc1`: the Z-AUC is -2.81.
As to `Cn1cncc1C(N)(c1ccc(Cl)cc1)c1ccc2c(c1)c(-c1cccc(Cl)c1)cc(=O)n2C` (centres undefined), the Z-AUC is -0.873.
Then `CN1CCN(C(=O)c2ccc3cc(CCNc4ncnc5ccc(C#N)cc45)ccc3c2)CC1`, with -0.499.
For `CCNC(=O)Nc1ncc(-c2cc(-c3c(C)cc(OC)cc3C)nc(-c3cnccn3)n2)s1`, the Z-AUC is 1.47.
Then `O=C(/C=C/c1cccc(S(=O)(=O)Nc2ccccc2)c1)NO`, with -1.35.
The value for `COc1ccc(Cl)c(Nc2nc3ccccc3nc2NS(=O)(=O)c2cccc(NC(=O)C(C)(C)N)c2)c1` was 0.742; that for `CC[C@]1(O)CC2CN(CCc3c([nH]c4ccccc34)[C@@](C(=O)OC)(c3cc4c(cc3OC)N(C)[C@H]3[C@@](O)(C(=O)OC)[C@H](OC(C)=O)[C@]5(CC)C=CCN6CC[C@]43[C@@H]65)C2)C1` (some centres undefined) was -0.893; that for `Cc1[nH]nc(C(F)(F)F)c1Cc1sc2c(c1C(=O)N1C[C@](C)(O)CO1)c(=O)n(C)c(=O)n2C(C)C` was 0.623.
The value for `CCOc1cc(C(=O)N2CCC(N3CCN(C)CC3)CC2)ccc1Nc1ncc2c(n1)N(C1CCCC1)c1ccccc1C(=O)N2C` was -0.487; that for `c1cc(Nc2cc(C3CC3)[nH]n2)nc(Nc2ccc3nc[nH]c3c2)n1` was -2.23; that for `C[C@H](Nc1ncnc2nc[nH]c12)c1cc2ccc(F)cc2nc1-c1ccccn1` was 0.432.
For `COCCN1CCN(Cc2ccc(-c3n[nH]c4c3C(=O)c3c(NC(=O)NN5CCOCC5)cccc3-4)cc2)CC1`, the Z-AUC worked out at 0.00286.
In the case of `CS(=O)(=O)N1CCC(NC(=O)c2[nH]ncc2NC(=O)c2c(Cl)cccc2Cl)CC1`, the Z-AUC is -1.67.
Regarding `Cc1nc([C@](C)(O)CO)sc1-c1cnc(N)c(O[C@H](C)c2cc(F)ccc2-n2nccn2)c1`, the Z-AUC was -0.14.
Then `CC(C)[C@@H](CS(=O)(=O)C(C)C)N1C(=O)[C@@](C)(CC(=O)O)C[C@H](c2cccc(Cl)c2)[C@H]1c1ccc(Cl)cc1`, with 1.87; and `COCCOc1ccc(N2CCN(CCn3ncc4c3nc(N)n3nc(-c5ccco5)nc43)CC2)cc1`, with -0.723; and `Cc1ccc(S(=O)(=O)Cc2nc(-c3ccc(C(=O)NCc4cccnc4)cc3)oc2C)cc1`, with -2.76.
As to `COc1cc2ncnc(Nc3ccc(F)c(Cl)c3)c2cc1NC(=O)/C=C/CN1CCCCC1`, the Z-AUC is -1.24.
The value for `O=C(/C=C\n1cnc(-c2cc(C(F)(F)F)cc(C(F)(F)F)c2)n1)N1CC(F)(F)C1` was -1.38; that for `CC[C@H](NC(=O)[C@H](CS(=O)(=O)CC1CC1)N[C@@H](c1ccc(F)cc1)C(F)(F)F)C(=O)C(=O)NC1CC1` was 1.51.
`CCn1c(=O)c(-c2ccn[nH]2)cc2c(C)nc(N)nc21`: the Z-AUC was -0.63.
